PubChem BioAssay AID588342 (National Center for Advancing Translational Sciences (NCATS), 2011)
Among all 360,000 compounds or so, about 25,000 (6.9%) were called active. Another 9% or so got no clear call; they are omitted. Calls come from the whole dose curve; as a rule, active = well fitted inhibition curve with a large enough effect; inconclusive = small, poorly fitted or top-dose-only effect; inactive = flat fitted curve, though single readings scatter. Only a selection was taken, and actives are over-represented in it overall.

target: Luciferin 4-monooxygenase (Photinus pyralis) (UniProt P08659); experiment: qHTS profiling assay for firefly luciferase inhibitor/activator using purifed enzyme and Km concentrations of substrates (counterscreen for miR-21 project); settings: purified FLuc, luminescence inhibition; series mostly up to 57.5 µM; activity change, negative = inhibition: at the top concentration; note: nearly all actives have a fitted effect of over 55% in size;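 for activity change, negative = inhibition: plate controls were vehicle for no effect and reference inhibitor for full effect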
Sequence (P08659 whole entry, looked up): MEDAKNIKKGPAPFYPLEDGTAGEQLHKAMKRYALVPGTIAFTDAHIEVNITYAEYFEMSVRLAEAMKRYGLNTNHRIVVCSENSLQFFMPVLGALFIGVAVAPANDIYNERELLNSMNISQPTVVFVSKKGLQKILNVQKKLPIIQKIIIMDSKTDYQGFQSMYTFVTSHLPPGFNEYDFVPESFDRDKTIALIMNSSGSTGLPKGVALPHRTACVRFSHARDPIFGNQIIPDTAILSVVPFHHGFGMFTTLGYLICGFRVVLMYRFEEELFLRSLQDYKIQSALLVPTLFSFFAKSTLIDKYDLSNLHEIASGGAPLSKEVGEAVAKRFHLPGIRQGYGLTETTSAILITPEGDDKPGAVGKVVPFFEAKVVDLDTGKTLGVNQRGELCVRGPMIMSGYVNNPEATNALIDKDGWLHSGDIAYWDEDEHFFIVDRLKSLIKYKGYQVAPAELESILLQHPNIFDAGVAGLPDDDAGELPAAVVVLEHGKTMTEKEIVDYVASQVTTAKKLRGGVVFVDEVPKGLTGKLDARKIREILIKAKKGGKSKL
Procedure, shortened: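 Biochemical qHTS of compounds, final roughly 60 µM downward over six points, against 10 nM purified firefly luciferase using Km concentrations of substrates (10 uM D-luciferin, 10 uM ATP) in Tris acetate pH 7.5 buffer; luminescence output.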
Potency is the fitted concentration of half-maximal effect.

SMILES	activity change, negative = inhibition	Potency
COc1cc(-c2nnc(NC(=O)C3=COCCO3)o2)cc(OC)c1OC	4.13% (inactive)	
Cc1cc(C)c2oc(C(=O)Nc3c(C(=O)Nc4ccccc4)oc4ccccc34)cc(=O)c2c1	-0.72% (inactive)	
CCOc1cc(C2c3c(-c4ccc(Br)cc4)n[nH]c3C(=O)N2c2ccc(Cl)cc2)ccc1O (stereo unspecified)	18.5% (inactive)	
Cc1nn(C(C)C(=O)Nc2ccc(C(C)C)cc2)c(=O)c2c1sc1ccccc12 (stereo unspecified)	-10.5% (inactive)	
Cc1cccc(NC(=O)CSc2nnc(CNC(=O)c3cccc(C)c3)n2-c2ccccc2)c1	-10.2% (inactive)	
Cn1nnc2cc(C(=O)NCCC3=CCCCC3)ccc21		5.36 µM (active)
Cc1cc(NS(=O)(=O)c2ccc(NC(=O)c3ccccc3C)cc2)nc(C)n1	-3.53% (inactive)	
O=C(CC1C(=O)N(c2ccccc2)C(=O)N1CCc1cccs1)Nc1ccc(F)cc1 (stereo unspecified)	-2.66% (inactive)	
O=C(CNC(=O)c1ccccc1F)c1ccc(Br)cc1		2.69 µM (active)
CC(CC(=O)Nc1ccccc1)n1ccnc1 (stereo unspecified)	-1.48% (inactive)	
Cc1cccc(NC(=O)CSCC(=O)Nc2nnc(C3CC3)s2)c1	-3.15% (inactive)	
COc1ccc(NC(=O)c2ccco2)cc1NC(=O)COc1ccc(C)c(C)c1	-0.508% (inactive)	
CCCOC1CCCN(C(=O)c2cc(COc3cncc(Cl)c3)on2)C1 (stereo unspecified)		10.7 µM (active)
COc1ccc(-c2cn3cccnc3n2)cc1		13.5 µM (active)
CCCC12CN3CC(CCC)(CN(C1)C3c1c[nH]c3ccc(OC)cc13)C2=O (stereo unspecified)	-1.95% (inactive)	
COc1ccc(OC)c(CNC(=O)CCc2nc(-c3cccs3)no2)c1	4.41% (inactive)	
NNC(=O)c1cccc(COCC(F)(F)C(F)F)c1	6.5% (inactive)	
O=C(COc1ccccc1Cl)N1CCCCCCC1	3.49% (inactive)	
COc1ccc(-c2cc(C(=O)n3cnc4ccccc43)c3ccccc3n2)cc1		5.36 µM (active)
COc1ccc(NC(=O)CSc2nnc(-c3nnn(-c4ccc(F)cc4)c3C)o2)cc1	-16.8% (inactive)	
Cc1cc(C)cc(NS(=O)(=O)c2cc3c(cc2C)NC(=O)CO3)c1	-0.815% (inactive)	
COc1ccc(/C=C2/C(=O)OCc3cc(OC)c(OC)cc32)c(OC)c1		12 µM (active)
CCN(CC)Cc1cc(C(C)=O)ccc1O	-1.11% (inactive)	
Cc1ccnc(NC(=O)C(C)N2C(=O)c3ccccc3C2=O)c1 (stereo unspecified)	-0.934% (inactive)	
CCc1cc2c(cc3c(=O)n(CC(=O)N4CCN(c5cc(Cl)ccc5C)CC4)ncn32)s1	-1.68% (inactive)	
O=C(CN1CCN(C(=O)c2cccc(F)c2)CC1)Nc1ccccc1F	2.19% (inactive)	

SMILES	activity change, negative = inhibition	Potency
Cc1ccc(/C=N/NC(=O)c2cc3ccccc3cc2O)o1		9.53 µM (active)
COc1ccc(NC(=O)c2ccccc2CC[N+](=O)[O-])cc1	1.33% (inactive)	
O=C(Nc1ccccc1)c1ccco1	-18.2% (inactive)	
CCN(CC)CCNC(=O)CN1N=C(c2ccc(OC)cc2)CCC1=O	3.09% (inactive)	
O=S(=O)(Nc1ccc(-c2ccc(N3CCOCC3)nn2)cc1)c1cc(Cl)ccc1Cl		23.9 µM (active)
O=C(/C=C\c1ccc2c(c1)OCO2)NC1(C(=O)Nc2ccc3c(c2)OCCO3)CCCCC1	-3.09% (inactive)	
CCn1c(SCc2ccccc2)nc2c(c1=O)SCC2	-2.37% (inactive)	
CCOC(=O)c1sc(NC(=O)/C=C/c2ccc(C(C)C)cc2)c(C(=O)OCC)c1C	-0.567% (inactive)	
Cc1ccc(-c2cnc(NCc3ccc(C(C)C)cc3)n2C)cc1	-8.87% (inactive)	
c1cc(-c2nn[nH]n2)ccc1CN1CCCCC1	-13.7% (inactive)	
Cc1ccc(CN2CCc3nc(N4CCN(C)CC4)ncc3C2)cc1	-1.97% (inactive)	
Cc1ccc(S(=O)(=O)NCCSc2ccccc2)cc1[N+](=O)[O-]	6.22% (inactive)	
CCNC(=O)CCc1nc(-c2ccc(C)cc2)no1	-17.9% (inactive)	
COc1ccc(Oc2cn[nH]c2-c2ccc(OC)cc2O)cc1	-12.5% (inactive)	
COc1ccc(C)cc1Nc1nc(C)nc2c1oc1ccccc12	1.78% (inactive)	
CC(=O)c1c(C)[nH]c(C(=O)OCC(=O)Nc2c(C)cccc2C)c1C	-0.669% (inactive)	
COc1cccc2cc(C(N)=O)/c(=N\NC(=O)c3ccccc3)oc12		1.69 µM (active)
COc1ccc(CCNC(=O)COC(=O)c2cc(=O)c3ccccc3o2)cc1	3.44% (inactive)	
CCOc1ncccc1C(=O)Nc1ccc(S(=O)(=O)Nc2nc(C)cc(C)n2)cc1	7.38% (inactive)	
Cc1cc(Nc2ccccc2)n(C(=O)c2ccc(N)cc2)n1		9.53 µM (active)
CCOc1ccc(OCC(=O)Nc2c3c(nn2C(C)(C)C)CS(=O)(=O)C3)cc1	-17.5% (inactive)	
C/C(=C\c1ccco1)C1Nc2cccc3cccc(c23)N1		10.7 µM (active)
Cc1ccc(C)c(NC(=O)Cn2ccn(-c3ccc(F)cc3)c(=O)c2=O)c1	4.99% (inactive)	
C=CCNc1ncnc2ccc(Br)cc12	-1.56% (inactive)	
CCc1cccc(-n2nnc(-c3nsc(NC(=O)c4ccc(C)cc4)n3)c2C)c1	-2.73% (inactive)	
